Common to all, as to assay: protein-binding microarray (PBM); PBM: ~300 nM protein, 6 mM HEPES pH 7.8, 80 mM KCl, 0.5 mM EDTA, 0.5 mM EGTA, 6% glycerol, 35 ng/ul poly-dIdC, 1% milk, 1 h, room temperature; Ap Aiptasia and Nv Nematostella (sea anemones) / Co Capsaspora / Aq Amphimedon (sponge) / Dm Drosophila / Hu human; RHD is the Rel homology domain; high values mean tight binding
What all share (details): dsDNA, one strand shown

One assay concerns the target T1, GST-Ap-NF-kB RHD (Exaiptasia pallida (Aiptasia), UniProt A0A913YAJ5 2-422).
T1 sequence: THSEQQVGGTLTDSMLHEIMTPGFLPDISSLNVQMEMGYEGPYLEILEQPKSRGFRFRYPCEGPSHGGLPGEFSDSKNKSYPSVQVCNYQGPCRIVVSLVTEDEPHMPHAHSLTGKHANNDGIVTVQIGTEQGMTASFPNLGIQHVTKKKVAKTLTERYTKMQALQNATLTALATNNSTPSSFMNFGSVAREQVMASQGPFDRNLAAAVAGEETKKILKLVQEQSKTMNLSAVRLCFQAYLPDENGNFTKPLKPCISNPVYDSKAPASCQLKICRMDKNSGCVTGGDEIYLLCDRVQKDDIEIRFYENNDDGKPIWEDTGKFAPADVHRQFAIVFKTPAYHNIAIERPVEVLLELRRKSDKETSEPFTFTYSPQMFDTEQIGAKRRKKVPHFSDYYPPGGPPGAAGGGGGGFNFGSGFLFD

The target of assay [1] is T2, GST-Nv-NF-kB (Ser allele) (Nematostella vectensis, UniProt A7UNT2 2-411).
T2 sequence: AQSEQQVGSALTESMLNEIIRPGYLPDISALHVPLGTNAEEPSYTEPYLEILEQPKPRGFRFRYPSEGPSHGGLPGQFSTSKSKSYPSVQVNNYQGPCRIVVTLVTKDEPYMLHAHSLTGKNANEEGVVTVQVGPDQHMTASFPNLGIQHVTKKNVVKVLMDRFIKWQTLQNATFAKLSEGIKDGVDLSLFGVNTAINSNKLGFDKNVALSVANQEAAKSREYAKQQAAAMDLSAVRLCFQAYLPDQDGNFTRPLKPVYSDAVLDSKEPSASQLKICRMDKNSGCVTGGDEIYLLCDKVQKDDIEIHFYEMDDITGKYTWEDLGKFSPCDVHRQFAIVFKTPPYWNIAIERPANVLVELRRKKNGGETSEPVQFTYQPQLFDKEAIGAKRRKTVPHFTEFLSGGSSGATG

Another assay has as its target T3, GST-Co-NF-kB (Capsaspora owczarzaki, UniProt F1ARL5 200-546).
T3 sequence: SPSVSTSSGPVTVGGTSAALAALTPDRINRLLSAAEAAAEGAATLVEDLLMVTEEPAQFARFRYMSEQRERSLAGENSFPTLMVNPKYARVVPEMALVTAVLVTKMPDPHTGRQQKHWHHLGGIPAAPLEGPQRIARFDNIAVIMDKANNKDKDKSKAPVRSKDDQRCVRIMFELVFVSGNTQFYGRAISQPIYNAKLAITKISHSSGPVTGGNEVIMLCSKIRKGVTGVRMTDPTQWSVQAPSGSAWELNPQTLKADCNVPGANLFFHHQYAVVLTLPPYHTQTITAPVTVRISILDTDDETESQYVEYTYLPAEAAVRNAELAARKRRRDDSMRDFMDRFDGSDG

The target in the next assay is T4, GST-Dm-Relish (Drosophila melanogaster, UniProt Q94527 99-473).
T4 sequence: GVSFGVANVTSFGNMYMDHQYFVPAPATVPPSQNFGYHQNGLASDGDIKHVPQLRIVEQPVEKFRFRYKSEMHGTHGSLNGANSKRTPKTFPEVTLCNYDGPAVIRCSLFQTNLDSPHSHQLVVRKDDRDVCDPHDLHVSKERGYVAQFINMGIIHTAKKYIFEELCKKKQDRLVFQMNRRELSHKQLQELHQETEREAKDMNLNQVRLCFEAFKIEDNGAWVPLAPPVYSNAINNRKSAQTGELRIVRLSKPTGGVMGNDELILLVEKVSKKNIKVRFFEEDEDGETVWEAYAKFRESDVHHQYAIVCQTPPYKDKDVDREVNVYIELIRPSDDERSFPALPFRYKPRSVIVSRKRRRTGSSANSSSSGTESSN

Another assay has as its target T5, GST-Aq-NF-kB (Amphimedon queenslandica, UniProt A9Y5G7 2-389).
T5 sequence: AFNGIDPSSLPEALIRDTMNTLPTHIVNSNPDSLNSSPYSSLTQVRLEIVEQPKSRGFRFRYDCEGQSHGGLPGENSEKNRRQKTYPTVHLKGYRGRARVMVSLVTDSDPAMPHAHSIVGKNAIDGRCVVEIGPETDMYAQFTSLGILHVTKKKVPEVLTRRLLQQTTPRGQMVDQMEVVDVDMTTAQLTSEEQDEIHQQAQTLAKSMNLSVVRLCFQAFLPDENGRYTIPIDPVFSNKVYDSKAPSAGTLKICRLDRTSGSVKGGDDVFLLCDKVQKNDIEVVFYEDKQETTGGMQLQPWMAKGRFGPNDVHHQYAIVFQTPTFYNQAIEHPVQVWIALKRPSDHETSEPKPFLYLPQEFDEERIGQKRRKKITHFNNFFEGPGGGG

Consider “CCGATTAACATCACCCCCCCTGATGATGTTAATCGGGTCTTGATTCGCTTGACGCTGCTG”, for which the binding signal is 4.83 z-score with GST-Ap-NF-kB RHD; 3.09 z-score in assay [1]; 5.83 z-score with GST-Co-NF-kB; 4.63 z-score with GST-Dm-Relish; 4.51 z-score with GST-Aq-NF-kB.

As for “CCGATTAACATCACGGGGGGGGATGATGTTAATCGGGTCTTGATTCGCTTGACGCTGCTG”, the binding signal with GST-Ap-NF-kB RHD came to 6.27 z-score; in assay [1], 5.38 z-score; with GST-Co-NF-kB, 7.62 z-score; with GST-Dm-Relish it was 5.35 z-score; with GST-Aq-NF-kB, 5.29 z-score.

Consider “CCGATTAACATCAATACCCCCCCTGATGTTAATCGGGTCTTGATTCGCTTGACGCTGCTG”, for which the binding signal with GST-Ap-NF-kB RHD was found to be 6.7 z-score; with GST-Co-NF-kB, 6.7 z-score; in the assay with GST-Dm-Relish, 5.66 z-score; with GST-Aq-NF-kB it was 4.66 z-score.

In the case of “CCGATTAACATCAGGCAACCCCATGATGTTAATCGGGTCTTGATTCGCTTGACGCTGCTG”, the binding signal with GST-Ap-NF-kB RHD was found to be 1.67 z-score; in the assay with GST-Co-NF-kB, 1.23 z-score; with GST-Dm-Relish it was 2.62 z-score; with GST-Aq-NF-kB it was 1.4 z-score.

As for “CCGATTAACATCAGTCCCCCCCATGATGTTAATCGGGTCTTGATTCGCTTGACGCTGCTG”, the binding signal is 5.83 z-score with GST-Ap-NF-kB RHD; 3.57 z-score in assay [1]; 6.28 z-score in the assay with GST-Co-NF-kB; 4.23 z-score with GST-Dm-Relish; 4.7 z-score in the assay with GST-Aq-NF-kB.

For “CCGATTAACATCAAGCCCCCCCTTGATGTTAATCGGGTCTTGATTCGCTTGACGCTGCTG”, the binding signal is 4.63 z-score in the assay with GST-Ap-NF-kB RHD; 4.35 z-score in assay [1]; 3.04 z-score in the assay with GST-Co-NF-kB; 4.77 z-score in the assay with GST-Dm-Relish; 4.92 z-score in the assay with GST-Aq-NF-kB.

Consider “CCGATTAACATCAATCCCCCCCCTGATGTTAATCGGGTCTTGATTCGCTTGACGCTGCTG”, for which the binding signal with GST-Ap-NF-kB RHD worked out at 7.49 z-score; with GST-Co-NF-kB it was 7.2 z-score; with GST-Dm-Relish it was 6.09 z-score; with GST-Aq-NF-kB, 5.2 z-score.

Consider “CCGATTAACATCAGGTGTTCCCATGATGTTAATCGGGTCTTGATTCGCTTGACGCTGCTG”, for which the binding signal with GST-Ap-NF-kB RHD was 1.43 z-score; with GST-Co-NF-kB, 1.45 z-score; with GST-Dm-Relish, 5.22 z-score; with GST-Aq-NF-kB, 2.04 z-score.

In the case of “CCGATTAACATCACCGGAATTCCTGATGTTAATCGGGTCTTGATTCGCTTGACGCTGCTG”, the binding signal was determined as 1.13 z-score in the assay with GST-Ap-NF-kB RHD, 1.36 z-score with GST-Co-NF-kB, 3.45 z-score in the assay with GST-Dm-Relish and 2.36 z-score with GST-Aq-NF-kB.

As to “CCGATTAACATCACGGATATCCCTGATGTTAATCGGGTCTTGATTCGCTTGACGCTGCTG”, the binding signal with GST-Ap-NF-kB RHD came to 1.57 z-score; with GST-Co-NF-kB it was 1.15 z-score; with GST-Dm-Relish it was 2.04 z-score; with GST-Aq-NF-kB, 2.76 z-score.

“CCGATTAACATCAAGGAATGCCCTGATGTTAATCGGGTCTTGATTCGCTTGACGCTGCTG”: the binding signal with GST-Ap-NF-kB RHD came to 1.68 z-score; with GST-Dm-Relish it was 1.35 z-score; with GST-Aq-NF-kB it was 2.68 z-score.

Turning to “CCGATTAACATCATTTATCCCGGTGATGTTAATCGGGTCTTGATTCGCTTGACGCTGCTG”, the binding signal worked out at 1.16 z-score with GST-Ap-NF-kB RHD, 2.85 z-score with GST-Co-NF-kB, 1.77 z-score with GST-Dm-Relish and 1.14 z-score with GST-Aq-NF-kB.

Take “CCGATTAACATCACGGGATGCCCTGATGTTAATCGGGTCTTGATTCGCTTGACGCTGCTG”: the binding signal with GST-Ap-NF-kB RHD was 1.03 z-score; with GST-Dm-Relish, 5.65 z-score; with GST-Aq-NF-kB it was 3.09 z-score.

Take “CCGATTAACATCACGGAATGCCCTGATGTTAATCGGGTCTTGATTCGCTTGACGCTGCTG”: the binding signal stood at 1.03 z-score in the assay with GST-Ap-NF-kB RHD, 1.71 z-score in the assay with GST-Dm-Relish and 2.6 z-score in the assay with GST-Aq-NF-kB.

Source of the values: PMC5700166.
